These results are taken from PubChem BioAssay AID504850 (National Center for Advancing Translational Sciences (NCATS), 2011).

Hit rate of the full screen: of about 2,300 compounds, about 1,200 (52%) were called active. Inconclusive results (about 34%) are left out. Calls come from the whole dose curve; as a rule, active = well fitted inhibition curve with a large enough effect; inconclusive = small, poorly fitted or top-dose-only effect, or effect the other way; inactive = no such curve, though single readings can be large or run the other way. So high a share suggests a set chosen from earlier hits. The list shows a part of the results. Square brackets hold non-standard residues; d marks the D form. Peptide text beside a SMILES is read from it. * marks the point of attachment. ξ: configuration not given here. ξF = NC(Cc1ccccc1)C(=O)O; Cbz = O=C(OCc1ccccc1)*
Potency is the fitted concentration of half-maximal effect.

This experiment can be described thus: Confirmation screen for delayed death inhibitors of the malarial parasite plastid, 48 hour incubation. Note: nearly all actives have a fitted effect of over 65% in size. The settings on record: P. falciparum-infected erythrocytes, luciferase growth; series mostly up to 28.7 µM. An outline of the steps:
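Single-generation (48 h, 37 C) exposure of integrated firefly luciferase-reporter P. falciparum in red cells, 0.1% parasitemia at 2% hematocrit, Albumax-supplemented RPMI. Falling luciferase signal marks parasite growth inhibition.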
For `CCCc1c(NC(=O)Nc2ccc(F)cc2)cnn1-c1ccccc1`, the Potency is 15.8 µM (active).
Take `NC(=S)Nn1c(-c2ccccc2)nc2ccccc2c1=O`: the Potency result was “inactive”.
Turning to `Cc1ccc(C(=O)NCCc2nnc3ccc(SCC(=O)NCc4ccc(F)cc4)nn23)cc1`, the Potency is 10 µM (active).
With `CCOC(=O)C(=Cc1ccc(-n2cncn2)cc1)C(=O)OCC`, the Potency was 15.8 µM (active).
In the case of `COc1ccc(C)cc1NC(=O)CSCc1ccccc1C`, the Potency is 12.6 µM (active).
For `CCCNC(=O)C(Cc1ccc(F)cc1)NC(=O)c1ccccc1` (configuration not stated), the Potency was 10 µM (active).
As for `Cn1nnnc1Sc1ncnc2scc(-c3ccsc3)c12`, the Potency is 4.47 µM (active).
Turning to `CC(C)NC(=O)c1onc(CSc2ccc(C(C)C)cc2)c1C(=O)O`, the Potency result is “inactive”.
As to `Cc1csc(NC(=O)Cc2coc3cc(C)c(C(C)C)cc23)n1`, the Potency was 14.1 µM (active).
As to `Cc1c(NC(=O)C(C)Sc2nccn2C)c(=O)n(-c2ccccc2)n1C` (configuration not stated), the Potency result is “inactive”.
As for `CCN1CCN(c2ccc(S(=O)(=O)N3CCCCC3)cc2NC(=O)COc2cc(C)ccc2Cl)CC1`, the Potency is 14.1 µM (active).
Then `COc1ccc(Cn2c(-c3ccc(Br)cc3)c[n+]3ccccc23)cc1`, with 1.26 µM (active); and `COC(=O)[C@@]12CCCN1[C@H](c1ccc(-c3cccc(Cl)c3)c(OC)c1)[C@H]1C(=O)N(C)C(=O)[C@H]12`, with 2.82 µM (active); and `COc1ccc(NC(=O)CCCn2cc([N+](=O)[O-])cn2)cc1`, with “inactive”.
For the compound `O=C(Nc1ccc(C2=NCCN2)cc1)c1ccc(C(=O)Nc2ccc(C3=NCCN3)cc2)c(Cl)c1`, the Potency is 0.891 µM (active).
Turning to `O=S(=O)(NCC(O)c1ccccc1)c1cc(Cl)sc1Cl` (configuration not stated), the Potency entry was “inactive”.
Then `Cc1ccc(/C=N/NC(=O)CSc2nc3ccccc3c(=O)n2-c2ccccc2C)s1`, with 11.2 µM (active); and `COc1ccc(NC(=O)Cc2coc3cc(C)c(C(C)C)cc23)cc1S(=O)(=O)N1CCOCC1`, with 12.6 µM (active).
As for `CCn1c(=O)c(CCC(=O)N2CCOCC2)c(C)c2c(C)nn(-c3ccccc3)c21`, the Potency was 14.1 µM (active).
On to `COC(=O)CC1C(=O)NCCN1C(=S)Nc1ccc(F)cc1` (configuration not stated), for which the Potency is 14.1 µM (active).
For `COc1ccc(Nc2nnc(-c3ccccc3)c3ccccc23)cc1C(=O)N1CCCCC1`, the Potency is 7.94 µM (active).
Under `Cc1nn(Cc2c(Cl)cccc2Cl)c(C)c1NC(=O)c1cc(C(C)C)on1` stands 12.6 µM (active); under `Cc1c(C#N)c(NC(=O)CCl)n(Cc2cccs2)c1C`, 3.98 µM (active).
As to `COc1ccc(Cn2c(-c3ccccc3)nc3c(c(=O)c4ccccc4n3C)c2=O)cc1`, the Potency is 11.2 µM (active).
Consider `O=C(CC(SCCO)c1ccc(F)cc1)c1ccco1` (configuration not stated), for which the Potency entry is “inactive”.
With `O=C(NNc1ccnc2cc(Cl)ccc12)C1CCCCC1`, the Potency was 0.891 µM (active).
In the case of `CC(C)(C)c1nc(SCC(=O)Nc2ccc(N3CCOCC3)cc2)c2ccccc2n1`, the Potency was 11.2 µM (active).
On to `Cc1ccc(C(=O)OCc2nc(N)nc(Nc3ccccc3C)n2)cc1`, for which the Potency was 12.6 µM (active).
Take `Cc1cc(C)n2nc(C(=O)N/N=C/c3c4ccccc4cc4ccccc34)nc2n1`: the Potency was 8.91 µM (active).
For `CCC(C)[C@H](NC(=O)[C@H](Cc1ccccc1)n1c(=O)[nH]c2ccccc2c1=O)C(=O)NCC1CCC(C(=O)O)CC1` (some centres not stated), the Potency is 12.6 µM (active).
In the case of `Cc1ccccc1C(=O)N1CCN(c2ccc(NC(=O)c3ccc([N+](=O)[O-])o3)cc2)CC1`, the Potency was 10 µM (active).
On to `CC(C)C[C@H](NC(=O)c1[nH]cnc1C(=O)N[C@@H](Cc1ccccc1)C(=O)OC(C)(C)C)C(=O)OC(C)(C)C`, for which the Potency is 6.31 µM (active).
`CC(=O)c1ccc(N/N=C(/C(N)=O)C2=NC(C)(C)Cc3ccccc32)cc1`: the Potency was 7.08 µM (active).
Consider `CCOC(=O)CNC(=O)C(Cc1ccccc1)NC(=O)OCc1ccccc1` (configuration not stated) (Cbz-[ξF]-Gly-OEt), for which the Potency result was “inactive”.
For `Cc1cccc(-n2ncc3c2CCCC3NC(=O)C2=CC(=O)CC(C)(C)O2)c1C` (configuration not stated), the Potency is 15.8 µM (active).
Then `Cc1ccc(NC(=O)c2nnn(CC(=O)Nc3ccc4c(c3)OCO4)c2N)cc1C`, with “inactive”; and `CCOC(=O)c1c(NC(=S)N2CCCCC2)sc2c1CCN(C(=O)OCC)C2`, with 5.62 µM (active).
Take `COc1cc2c(cc1OC)CN(C(=O)c1cccc(S(=O)(=O)N3CCc4ccccc43)c1)CC2`: the Potency was 11.2 µM (active).
Under `Cc1ccc(NC(=O)CSc2nc3ccccc3c(=O)n2CCCN2CCCCC2)cc1Cl` stands 7.94 µM (active); under `CC(C)C[C@H](NC(=O)c1[nH]cnc1C(=O)Nc1ccc(CNC(=O)OC(C)(C)C)cc1)C(=O)OC(C)(C)C`, 6.31 µM (active).
As to `CCOC(=O)C(CC)(CC)C(=O)/C=C/c1ccc(Br)cc1`, the Potency is 10 µM (active).
Under `COc1cc(OC)c2c(-c3cccc(-c4cccc(N)c4)c3)cc(=O)oc2c1` stands 10 µM (active).
Regarding `O=C(NCCCn1ccnc1)C(=O)NCC1OCCN1S(=O)(=O)c1ccc(F)cc1` (configuration not stated), the Potency result is “inactive”.
With `COC(=O)C1=C(C)Nc2ncnn2C1c1ccccn1` (configuration not stated), the Potency entry is “inactive”.
Then `CCCCOc1ccc(N2C(N)=NC(N)=NC23CCCCC3)cc1`, with 2 µM (active); and `COC(=O)[C@H](Cc1ccccc1)N(C)S(=O)(=O)c1cccc(S(=O)(=O)N(C)[C@@H](Cc2ccccc2)C(=O)OC)c1`, with 12.6 µM (active).
As to `COC(=O)[C@]1(CC(C)C)N[C@H](c2ccc(-c3ccc(F)cc3)c(OC)c2)[C@@H]2C(=O)N(C)C(=O)[C@@H]21`, the Potency is 6.31 µM (active).
Turning to `O=C(c1ccc([N+](=O)[O-])cc1)n1nc(-c2ccccc2)nc1NCc1ccc(F)cc1`, the Potency entry was “inactive”.
Regarding `CCN(CC)C(=O)N1c2ccccc2C=Cc2ccccc21`, the Potency was 15.8 µM (active).
With `COc1ccccc1C(=O)Nc1ccc2nc3n(c(=O)c2c1)CCCC3`, the Potency is 11.2 µM (active).
Then `Cc1ccccc1-c1nnc(NC(=O)c2ccc(N3C(=O)CCC3=O)cc2)s1`, with 14.1 µM (active); and `O=C(Nc1c2c(nn1-c1ccc([N+](=O)[O-])cc1)CS(=O)(=O)C2)c1cccs1`, with “inactive”.
For the compound `O=C(NCc1cccnc1)/C(=C\c1ccc(-c2cccc(Cl)c2)o1)S(=O)(=O)c1ccccc1`, the Potency is 12.6 µM (active).
`COc1ccccc1-c1cc(C(=O)N/N=C/c2ccc(C)s2)c2ccccc2n1`: the Potency is 5.62 µM (active).
For `CCOC(=O)CSc1nnc(CNc2nc(-c3ccccc3)cs2)n1C`, the Potency was 8.91 µM (active).
As for `CCN1CCCC1CNC(=O)c1ccc2c(c1)N(Cc1ccccc1F)C(=O)c1ccccc1S2(=O)=O` (configuration not stated), the Potency is 5.01 µM (active).
As for `O=C(CCCO)NNc1c2ccccc2nc2ccccc12`, the Potency was 11.2 µM (active).
